Columns and labels:
Assay in all cases: DAPPL (digital affinity profiling via proximity ligation, sequencing); 10 mM Tris-HCl pH 7.5, 50 mM NaCl, 1 mM DTT, 4% glycerol, room temperature, 30 min; GST-TFs on glutathione beads, 16-mer random dsDNA library, 0.1% formaldehyde crosslink after washing; high values mean tight binding
Settings in all cases: protein: recombinant; tags: N-terminal GST; dsDNA, one strand shown
[1] = target: T1, FEV (Homo sapiens, UniProt Q99581 1-238)
T1 sequence: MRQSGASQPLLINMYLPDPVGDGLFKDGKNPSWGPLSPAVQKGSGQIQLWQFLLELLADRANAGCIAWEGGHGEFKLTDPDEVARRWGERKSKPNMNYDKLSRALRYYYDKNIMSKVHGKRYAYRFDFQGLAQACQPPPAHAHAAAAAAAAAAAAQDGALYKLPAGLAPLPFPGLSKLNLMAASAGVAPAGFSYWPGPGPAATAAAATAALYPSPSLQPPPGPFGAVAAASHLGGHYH
Method in brief: (§1)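 Yeast served to express human transcription factors as GST fusions, which were then captured on glutathione beads and labelled with DNA barcodes. Pooled with a tag-only sample, they were incubated with 200 nmole of a 16-mer random double-stranded DNA library for 30 min at room temperature in Tris/NaCl/DTT/glycerol buffer, washed, crosslinked with 0.1% formaldehyde, ligated by proximity, amplified by PCR and sequenced. Dividing each hexamer's read frequency for a factor by its frequency for the tag-only sample gives the binding signal.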

[2] = target: ETV5 (Homo sapiens, UniProt P41161 1-510)
Sequence of ETV5 (P41161 whole entry): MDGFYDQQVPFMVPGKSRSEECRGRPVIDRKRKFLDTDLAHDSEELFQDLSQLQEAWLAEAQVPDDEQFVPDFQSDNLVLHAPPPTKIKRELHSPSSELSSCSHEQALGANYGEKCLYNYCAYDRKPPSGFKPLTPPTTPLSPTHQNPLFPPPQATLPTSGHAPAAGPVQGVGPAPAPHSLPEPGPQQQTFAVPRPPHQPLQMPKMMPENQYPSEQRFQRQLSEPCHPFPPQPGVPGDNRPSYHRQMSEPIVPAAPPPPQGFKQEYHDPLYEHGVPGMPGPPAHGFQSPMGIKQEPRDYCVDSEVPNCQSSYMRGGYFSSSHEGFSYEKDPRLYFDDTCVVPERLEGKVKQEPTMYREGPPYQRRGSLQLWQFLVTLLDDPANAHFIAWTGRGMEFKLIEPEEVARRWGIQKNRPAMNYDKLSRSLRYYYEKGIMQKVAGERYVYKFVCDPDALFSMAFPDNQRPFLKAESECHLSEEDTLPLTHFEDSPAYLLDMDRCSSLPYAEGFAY
Method in brief: as §1

[3] = target: T2, SPIC (Homo sapiens, UniProt Q8N5J4 1-248)
T2 sequence: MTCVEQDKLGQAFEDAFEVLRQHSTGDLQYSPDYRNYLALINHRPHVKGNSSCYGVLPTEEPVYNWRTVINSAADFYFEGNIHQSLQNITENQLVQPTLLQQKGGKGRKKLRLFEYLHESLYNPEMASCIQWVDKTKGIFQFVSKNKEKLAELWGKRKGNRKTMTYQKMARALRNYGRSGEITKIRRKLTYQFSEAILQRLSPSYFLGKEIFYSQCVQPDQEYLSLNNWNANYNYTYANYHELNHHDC
Method in brief: as §1

[4] = target: ELF4 (Homo sapiens, UniProt Q99607 1-663)
Sequence of ELF4 (Q99607 whole entry): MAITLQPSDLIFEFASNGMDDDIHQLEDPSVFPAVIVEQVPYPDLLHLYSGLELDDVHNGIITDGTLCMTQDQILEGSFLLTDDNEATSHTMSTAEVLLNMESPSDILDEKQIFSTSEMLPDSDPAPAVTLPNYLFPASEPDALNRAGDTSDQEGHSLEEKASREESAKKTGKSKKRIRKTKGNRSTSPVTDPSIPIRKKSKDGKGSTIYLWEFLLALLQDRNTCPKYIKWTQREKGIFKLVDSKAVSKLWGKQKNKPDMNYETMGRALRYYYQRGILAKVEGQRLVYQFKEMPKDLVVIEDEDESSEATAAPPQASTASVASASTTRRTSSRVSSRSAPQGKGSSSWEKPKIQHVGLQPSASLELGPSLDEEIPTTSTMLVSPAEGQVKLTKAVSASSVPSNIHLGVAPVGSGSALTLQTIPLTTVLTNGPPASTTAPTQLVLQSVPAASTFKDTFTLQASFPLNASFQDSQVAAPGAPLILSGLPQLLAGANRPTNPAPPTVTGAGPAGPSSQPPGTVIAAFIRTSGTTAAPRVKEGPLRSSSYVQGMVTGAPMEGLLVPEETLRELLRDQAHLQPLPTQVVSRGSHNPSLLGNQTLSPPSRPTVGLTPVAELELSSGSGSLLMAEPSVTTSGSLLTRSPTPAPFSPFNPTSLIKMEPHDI
Method in brief: as §1

[5] = target: T3, ELK4 (Homo sapiens, UniProt P28324-2 1-405)
T3 sequence: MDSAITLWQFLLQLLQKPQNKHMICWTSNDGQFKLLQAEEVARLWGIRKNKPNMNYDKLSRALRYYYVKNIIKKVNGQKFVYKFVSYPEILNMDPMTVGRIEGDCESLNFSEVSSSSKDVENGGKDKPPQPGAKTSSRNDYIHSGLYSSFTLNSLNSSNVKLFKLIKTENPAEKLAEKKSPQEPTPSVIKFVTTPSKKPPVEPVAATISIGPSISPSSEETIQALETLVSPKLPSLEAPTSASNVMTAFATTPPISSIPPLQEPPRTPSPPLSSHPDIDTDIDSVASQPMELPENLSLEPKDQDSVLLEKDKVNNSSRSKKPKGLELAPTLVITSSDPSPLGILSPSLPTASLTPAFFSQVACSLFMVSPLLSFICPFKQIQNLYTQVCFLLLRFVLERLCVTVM
Method in brief: as §1

[6] = target: T4, ETV2 (Homo sapiens, UniProt O00321 1-342)
T4 sequence: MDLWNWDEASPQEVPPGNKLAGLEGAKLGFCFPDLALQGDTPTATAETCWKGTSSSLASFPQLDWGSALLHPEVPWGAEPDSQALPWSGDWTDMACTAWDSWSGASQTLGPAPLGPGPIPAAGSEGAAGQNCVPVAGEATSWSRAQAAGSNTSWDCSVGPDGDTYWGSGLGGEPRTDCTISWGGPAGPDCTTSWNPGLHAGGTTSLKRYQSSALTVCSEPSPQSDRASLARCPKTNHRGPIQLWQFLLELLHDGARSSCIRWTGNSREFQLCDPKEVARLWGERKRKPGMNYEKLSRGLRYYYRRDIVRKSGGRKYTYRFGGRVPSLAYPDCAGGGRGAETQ
Method in brief: as §1

[7] = target: T5, ELF3 (Homo sapiens, UniProt P78545 1-371)
T5 sequence: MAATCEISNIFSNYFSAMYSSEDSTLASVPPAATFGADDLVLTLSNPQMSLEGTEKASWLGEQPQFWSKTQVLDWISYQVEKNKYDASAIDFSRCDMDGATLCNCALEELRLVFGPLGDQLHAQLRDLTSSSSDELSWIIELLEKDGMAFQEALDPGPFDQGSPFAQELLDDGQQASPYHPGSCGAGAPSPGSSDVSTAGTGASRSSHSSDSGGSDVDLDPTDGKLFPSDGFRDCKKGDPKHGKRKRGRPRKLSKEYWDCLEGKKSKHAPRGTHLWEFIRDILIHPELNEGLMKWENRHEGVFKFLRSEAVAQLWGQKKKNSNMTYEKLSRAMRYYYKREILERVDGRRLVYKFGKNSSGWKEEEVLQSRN
Method in brief: as §1

[8] = target: ETV1 (Homo sapiens, UniProt P50549 1-477)
Sequence of ETV1 (P50549 whole entry): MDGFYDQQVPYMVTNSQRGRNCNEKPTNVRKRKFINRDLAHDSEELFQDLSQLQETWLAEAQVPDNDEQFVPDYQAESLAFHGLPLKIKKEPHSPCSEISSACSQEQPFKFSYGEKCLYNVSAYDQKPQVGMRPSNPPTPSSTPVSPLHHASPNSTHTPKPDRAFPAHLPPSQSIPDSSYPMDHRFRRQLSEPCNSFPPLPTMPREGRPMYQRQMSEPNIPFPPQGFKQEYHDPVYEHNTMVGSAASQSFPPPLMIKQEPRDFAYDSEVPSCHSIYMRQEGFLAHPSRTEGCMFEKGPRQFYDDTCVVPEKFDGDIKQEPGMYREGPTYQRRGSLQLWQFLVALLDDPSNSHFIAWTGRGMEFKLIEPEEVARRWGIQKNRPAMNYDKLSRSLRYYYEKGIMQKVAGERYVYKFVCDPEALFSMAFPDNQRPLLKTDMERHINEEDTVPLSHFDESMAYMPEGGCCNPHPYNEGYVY
Method in brief: as §1

[9] = target: T6, ERF (Homo sapiens, UniProt P50548 1-548)
T6 sequence: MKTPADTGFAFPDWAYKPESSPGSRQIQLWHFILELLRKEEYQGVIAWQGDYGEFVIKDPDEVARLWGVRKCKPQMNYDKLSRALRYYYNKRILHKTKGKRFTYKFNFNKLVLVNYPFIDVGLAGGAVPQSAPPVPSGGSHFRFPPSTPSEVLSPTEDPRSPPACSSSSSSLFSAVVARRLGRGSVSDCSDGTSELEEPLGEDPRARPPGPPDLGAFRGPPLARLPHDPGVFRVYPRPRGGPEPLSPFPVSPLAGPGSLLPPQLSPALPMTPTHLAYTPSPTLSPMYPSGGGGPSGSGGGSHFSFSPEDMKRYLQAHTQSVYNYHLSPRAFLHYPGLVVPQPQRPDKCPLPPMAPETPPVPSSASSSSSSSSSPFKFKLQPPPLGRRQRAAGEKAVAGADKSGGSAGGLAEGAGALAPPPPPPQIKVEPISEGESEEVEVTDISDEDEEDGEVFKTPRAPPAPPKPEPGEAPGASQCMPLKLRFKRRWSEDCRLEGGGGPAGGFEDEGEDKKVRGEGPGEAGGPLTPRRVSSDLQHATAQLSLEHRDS
Method in brief: as §1

[10] = target: T7, ETV3L (Homo sapiens, UniProt Q6ZN32 1-361)
T7 sequence: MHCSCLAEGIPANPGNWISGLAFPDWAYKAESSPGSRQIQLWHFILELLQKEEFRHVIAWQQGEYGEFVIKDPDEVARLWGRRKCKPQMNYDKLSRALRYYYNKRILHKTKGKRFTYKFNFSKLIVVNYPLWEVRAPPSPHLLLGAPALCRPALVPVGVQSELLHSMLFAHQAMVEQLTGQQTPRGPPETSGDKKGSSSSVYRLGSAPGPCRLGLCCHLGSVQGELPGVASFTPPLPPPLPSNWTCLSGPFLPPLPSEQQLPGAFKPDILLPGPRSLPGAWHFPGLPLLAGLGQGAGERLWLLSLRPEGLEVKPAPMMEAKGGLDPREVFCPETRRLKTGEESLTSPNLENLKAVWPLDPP
Method in brief: as §1

[11] = target: T8, ETS2 (Homo sapiens, UniProt P15036 1-469)
T8 sequence: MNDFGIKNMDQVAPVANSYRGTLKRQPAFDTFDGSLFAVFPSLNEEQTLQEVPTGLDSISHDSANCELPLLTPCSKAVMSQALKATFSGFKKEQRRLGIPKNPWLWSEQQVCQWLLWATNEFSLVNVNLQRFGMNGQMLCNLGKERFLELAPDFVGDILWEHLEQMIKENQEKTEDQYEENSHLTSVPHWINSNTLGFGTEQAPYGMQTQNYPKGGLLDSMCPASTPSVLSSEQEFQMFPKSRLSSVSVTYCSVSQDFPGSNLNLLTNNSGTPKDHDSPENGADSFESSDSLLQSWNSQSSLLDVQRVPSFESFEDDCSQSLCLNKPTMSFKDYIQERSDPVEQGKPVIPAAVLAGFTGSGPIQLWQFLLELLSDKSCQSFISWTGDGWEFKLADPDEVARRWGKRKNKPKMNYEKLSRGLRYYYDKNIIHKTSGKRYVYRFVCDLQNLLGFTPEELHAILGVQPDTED
Method in brief: as §1

[12] = target: T9, SPDEF (Homo sapiens, UniProt O95238 1-335)
T9 sequence: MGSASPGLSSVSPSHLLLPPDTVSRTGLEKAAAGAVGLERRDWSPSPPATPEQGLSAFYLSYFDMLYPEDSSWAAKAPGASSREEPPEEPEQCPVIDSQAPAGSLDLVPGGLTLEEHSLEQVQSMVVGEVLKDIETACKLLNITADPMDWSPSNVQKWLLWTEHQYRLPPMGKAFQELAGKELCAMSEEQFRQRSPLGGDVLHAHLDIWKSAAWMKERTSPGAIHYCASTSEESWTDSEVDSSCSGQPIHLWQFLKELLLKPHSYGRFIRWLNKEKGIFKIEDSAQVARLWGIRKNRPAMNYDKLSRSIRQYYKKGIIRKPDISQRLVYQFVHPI
Method in brief: as §1

[13] = target: T10, ETV7 (Homo sapiens, UniProt Q9Y603 1-341)
T10 sequence: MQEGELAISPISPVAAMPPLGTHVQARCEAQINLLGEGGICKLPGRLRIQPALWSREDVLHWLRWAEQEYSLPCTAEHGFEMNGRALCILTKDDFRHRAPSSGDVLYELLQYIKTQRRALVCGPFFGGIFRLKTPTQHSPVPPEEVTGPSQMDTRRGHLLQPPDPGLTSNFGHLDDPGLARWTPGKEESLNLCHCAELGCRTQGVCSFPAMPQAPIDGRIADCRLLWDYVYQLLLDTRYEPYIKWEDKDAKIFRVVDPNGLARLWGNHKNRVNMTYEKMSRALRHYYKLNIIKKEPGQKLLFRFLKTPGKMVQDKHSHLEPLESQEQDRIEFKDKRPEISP
Method in brief: as §1

[14] = target: T11, ELF5 (Homo sapiens, UniProt Q9UKW6-2 1-255)
T11 sequence: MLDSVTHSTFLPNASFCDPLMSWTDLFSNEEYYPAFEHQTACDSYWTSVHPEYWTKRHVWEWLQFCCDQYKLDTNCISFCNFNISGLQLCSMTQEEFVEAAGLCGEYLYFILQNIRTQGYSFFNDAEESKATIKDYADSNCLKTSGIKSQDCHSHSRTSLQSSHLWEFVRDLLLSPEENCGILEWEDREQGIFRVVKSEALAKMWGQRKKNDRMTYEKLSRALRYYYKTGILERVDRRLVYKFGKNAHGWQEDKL
Method in brief: as §1

[15] = target: T12, ETV3 (Homo sapiens, UniProt P41162-2 1-143)
T12 sequence: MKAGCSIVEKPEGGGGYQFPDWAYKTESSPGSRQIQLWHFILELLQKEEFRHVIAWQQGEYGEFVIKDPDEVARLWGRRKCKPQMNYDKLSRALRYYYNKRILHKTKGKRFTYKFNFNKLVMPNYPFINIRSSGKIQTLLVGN
Method in brief: as §1

[16] = target: ETV6 (Homo sapiens, UniProt P41212 1-452)
Sequence of ETV6 (P41212 whole entry): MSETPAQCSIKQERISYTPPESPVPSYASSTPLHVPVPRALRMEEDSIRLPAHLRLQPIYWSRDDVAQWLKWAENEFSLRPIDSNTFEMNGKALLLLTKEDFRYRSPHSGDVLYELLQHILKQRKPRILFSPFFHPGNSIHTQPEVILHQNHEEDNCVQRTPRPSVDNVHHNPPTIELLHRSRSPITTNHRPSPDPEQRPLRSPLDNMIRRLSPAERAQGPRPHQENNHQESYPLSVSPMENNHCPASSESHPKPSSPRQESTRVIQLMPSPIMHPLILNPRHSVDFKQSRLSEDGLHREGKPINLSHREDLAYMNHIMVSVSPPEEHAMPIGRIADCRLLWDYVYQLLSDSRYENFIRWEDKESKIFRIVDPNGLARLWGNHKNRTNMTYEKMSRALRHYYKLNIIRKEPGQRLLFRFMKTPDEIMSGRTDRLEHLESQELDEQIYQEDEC
Method in brief: as §1

**Q.** What does the source list for GCTACC?
**A.** binding signal [1]: 1.18 fold enrichment (6-mer frequency, TF over GST control); binding signal [2]: 1.17 fold enrichment (6-mer frequency, TF over GST control); binding signal [3]: 1.23 fold enrichment (6-mer frequency, TF over GST control); binding signal [4]: 1.24 fold enrichment (6-mer frequency, TF over GST control); binding signal [5]: 1.04 fold enrichment (6-mer frequency, TF over GST control); binding signal [6]: 1.08 fold enrichment (6-mer frequency, TF over GST control); binding signal [7]: 1.1 fold enrichment (6-mer frequency, TF over GST control); binding signal [8]: 1.26 fold enrichment (6-mer frequency, TF over GST control); binding signal [9]: 1.31 fold enrichment (6-mer frequency, TF over GST control); binding signal [10]: 1.15 fold enrichment (6-mer frequency, TF over GST control); binding signal [11]: 1.22 fold enrichment (6-mer frequency, TF over GST control); binding signal [12]: 1.22 fold enrichment (6-mer frequency, TF over GST control); binding signal [13]: 1.27 fold enrichment (6-mer frequency, TF over GST control); binding signal [14]: 1.24 fold enrichment (6-mer frequency, TF over GST control); binding signal [15]: 1.24 fold enrichment (6-mer frequency, TF over GST control); binding signal [16]: 1.16 fold enrichment (6-mer frequency, TF over GST control)

**Q.** What does the source list for CCACAT?
**A.** binding signal [1]: 1.27 fold enrichment (6-mer frequency, TF over GST control); binding signal [2]: 1.17 fold enrichment (6-mer frequency, TF over GST control); binding signal [3]: 1.29 fold enrichment (6-mer frequency, TF over GST control); binding signal [4]: 1.21 fold enrichment (6-mer frequency, TF over GST control); binding signal [5]: 1.28 fold enrichment (6-mer frequency, TF over GST control); binding signal [6]: 1.17 fold enrichment (6-mer frequency, TF over GST control); binding signal [7]: 1.17 fold enrichment (6-mer frequency, TF over GST control); binding signal [8]: 1.21 fold enrichment (6-mer frequency, TF over GST control); binding signal [9]: 1.28 fold enrichment (6-mer frequency, TF over GST control); binding signal [10]: 1.15 fold enrichment (6-mer frequency, TF over GST control); binding signal [11]: 1.2 fold enrichment (6-mer frequency, TF over GST control); binding signal [12]: 1.22 fold enrichment (6-mer frequency, TF over GST control); binding signal [13]: 1.05 fold enrichment (6-mer frequency, TF over GST control); binding signal [14]: 1.15 fold enrichment (6-mer frequency, TF over GST control); binding signal [15]: 1.17 fold enrichment (6-mer frequency, TF over GST control); binding signal [16]: 1.2 fold enrichment (6-mer frequency, TF over GST control)

Source: PMC7862700, “An all-to-all approach to the identification of sequence-specific readers for epigenetic DNA modifications on cytosine”
